Measurements from PubChem BioAssay AID624331 (National Center for Advancing Translational Sciences (NCATS), 2012).
Records with an inconclusive call do not appear. Unmarked numbers belong to inactive results. Active and inactive are the calls of the source. Calls follow the shape of the dose curve; as a rule, active = well fitted activation curve with a large enough effect; inconclusive = small, poorly fitted or top-dose-only effect; inactive = no such curve, though single readings can be large or run the other way.

assay: qHTS assay for re-activators of p53 using a Luc reporter: Hit Validation with no p53 Expressed; details: p53-null cells, luciferase reporter counter-screen; series mostly up to 46.1 µM; activity change, positive = activation: at the top concentration; as to activity change, positive = activation: 0% is about no effect
Procedure, shortened: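 Counter-screen of primary hits in a cell line not transfected with p53, in Opti-MEM with 10% FBS; compounds at several concentrations (10 mM stock, 1:5; top 46.1 µM in well), 24 h at 37 deg C, 5% CO2. Luminescence read after 10 min with Amplite reagent.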
Potency is read from the fitted curve at half-maximal effect.

Row | SMILES | activity change, positive = activation | Potency
1 | COc1cccc(/C=N/Nc2cc(-n3nc(C)cc3-c3ccccc3)ncn2)c1O | 63.3% | –
2 | Cc1ccc2nc(NC(=O)c3ccc(Cl)s3)sc2c1 | 12.4% | –
3 | O=C(/C(=C\c1ccccc1)c1nc2ccccc2[nH]1)c1ccc(Cl)cc1 | 74.7% | –
4 | O=C1NC(c2ccc(Br)cc2)=N/C1=C/c1ccco1 | 14.3% | –
5 | CC(Cc1ccccc1)NC(=O)c1ccc([N+](=O)[O-])cc1 (stereo not given) | 49.8% | –
6 | COc1ccc(NC(=S)NC(=NS(=O)(=O)c2ccc(Cl)cc2)c2ccccc2)cc1 | 42.3% | –
7 | CN(C)CCCn1c(SCC(=O)Nc2nccs2)nnc1-c1ccncc1 | -9.64% | –
8 | COC(=O)C1=C(C(=O)c2ccccc2)C(c2ccc(OC)c(OC)c2)Nc2nnnn21 (stereo not given) | -13.2% | –
9 | CC1Cc2ccccc2N1C(=O)COC(=O)C1(c2ccccc2F)CCCC1 (stereo not given) | -13.2% | –
10 | O=C(CCCN1C(=O)/C(=C/c2ccco2)SC1=S)Nc1ccccc1 | -23.8% | –
11 | CCc1nnc(NC(=O)C2Cc3ccccc3CN2S(=O)(=O)c2cccs2)s1 (stereo not given) | 11.4% | –
12 | COc1ccc(S(=O)(=O)NC2CC(C)(C)NC(C)(C)C2)c2ccccc12 | 9.79% | –
13 | O=C(/C=C/c1ccco1)Nc1ccccn1 | -15.9% | –
14 | O=C(c1ccco1)n1c(=S)nc2ccccn21 | 85.9% | –
15 | Cc1ccc(NC(=S)NC(=O)C2CCCCC2)c(Br)c1 | 37.8% | –
16 | CCN(CC)CCn1c(SCC(=O)Nc2ccc3c(c2)CCC3)nc2ccccc2c1=O | – | 8200 nM (active)
17 | N=C1C(c2nc3ccccc3s2)=C(O)CN1Cc1ccccc1 | -9.16% | –
18 | CCOCCCNc1nc2c([nH]1)c(=O)n(C)c(=O)n2C | 46.1% | –
19 | ON=C1c2cc(OCCN3CCCCC3)ccc2-c2ccc(OCCN3CCCCC3)cc21 | -34.7% | –
20 | COc1ccccc1C(=O)NC(=S)NNC(=O)c1sc2ccccc2c1Cl | -18.8% | –

Row | SMILES | activity change, positive = activation | Potency
21 | COc1ccc2c(=O)c(-c3nc(C)cs3)coc2c1 | -21.3% | –
22 | O=C(NNC(=O)c1ccc(Cl)cc1Cl)c1ccncc1 | -31.3% | –
23 | O=C(NC(=S)Nc1ccccc1Br)C1CCCCC1 | 28% | –
24 | CCOC(=O)c1cccc(C2=CC(=O)C[C@H](c3ccc(OC)cc3)C2)c1 | 43.4% | –
25 | CCS(=O)(=O)NCCc1csc(-c2ccccc2)n1 | -21.3% | –
26 | Cc1cc(C(F)(F)F)c(C#N)c(SCC(=O)Nc2nc3ccccc3s2)n1 | – | 116 nM (active)
27 | NC(=NCc1ccccc1)c1cccc([N+](=O)[O-])c1 | -33.5% | –
28 | CC1=CN2C(=N)/C(=C/c3ccc(C)o3)C(=O)N=C2S1 | -17.3% | –
29 | O=C(Nc1nc(-c2cccs2)cs1)c1ccc([N+](=O)[O-])o1 | -36.5% | –
30 | O=C(Nc1cccc(N=Cc2cc(Cl)cc(Br)c2O)c1)c1ccco1 | -26% | –
31 | COc1cc(C2=NOC(C(=O)NCc3ccc(F)cc3)C2)cc(OC)c1OC (stereo not given) | -22.3% | –
32 | CCCCOC(=O)c1ccc(NC(=O)CSc2nncn2C)cc1 | -14.1% | –
33 | Cc1cccc(-n2nc([N+](=O)[O-])c(=NC3CCN(Cc4ccccc4)CC3)n2O)c1 | -29.7% | –
34 | O=C1NCCCc2c1oc1ccc(O)cc21 | 25.7% | –
35 | O=C(Oc1c(Cl)cc(Cl)c2cccnc12)c1cccc([N+](=O)[O-])c1 | -64.6% | –
36 | CCOc1ccc(N2C(=O)c3ccccc3NC2(C)CC)cc1 (stereo not given) | 59.9% | –
37 | COc1cc(C(C)=O)ccc1Oc1ncnc2c1cnn2-c1ccc(F)cc1 | 12.1% | –
38 | c1ccc(COc2ccc(OCCOCCn3cncn3)cc2)cc1 | – | 1300 nM (active)
39 | C/C(=N\NC(=O)c1ccc(F)cc1)c1ccccn1 | 11.7% | –
40 | COc1ccc(NC(=O)COC(=O)C23CC4CC(CC(O)(C4)C2)C3)cc1Cl | -41.7% | –
